Assay outcomes deposited in PubChem by National Center for Advancing Translational Sciences (NCATS).
DT40 TDP1 no CPT: qHTS for Inhibitors of human tyrosyl-DNA phosphodiesterase 1 (TDP1): qHTS in cells in absence of CPT; Potency, µM (top dose mostly 46.2 µM), for inactives: at the top dose activity change, negative = growth inhibition, most hits filed as inhibitors; DT40 Tdp1-/- hTDP1 cells, no CPT, ATP luminescence, 48 h; actives 15% (n = 420,000); AID 686978, 2013; further: on the % scale 0 is the no-effect control and ±100 the full control effect; nearly all actives have a fitted effect of over 55% in size
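Luminescent ATP content (CellTiter-Glo) served as the growth readout. Knockout chicken DT40 cells expressing human TDP1 were exposed to compounds without camptothecin for a minimum 48 hr at 37 °C.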
HT1080 IDH1KD tx: HT-1080 IDH1 knockdown cell toxicity (counter line); HT-1080 IDH1 knockdown viability, ATP luminescence, 48 h; Potency, µM (top dose mostly 46.1 µM), without a hit: top-dose activity, negative = toxicity, actives largely listed as cytotoxic; actives 2% (n = 360,000); AID 686971;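 further: 0% = DMSO wells and -100% = cell-free medium wells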
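In this qHTS, HT-1080 cells depleted of IDH1 are exposed for 48 h at 37 °C to compound titrations. Toxicity is scored from CellTiter-Glo luminescence, with DMSO as full viability and medium alone as none.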
TGFb inhibitor: blocks TGF-b signaling. HepG2 CAGA-GFP TGF-b/SMAD3 reporter, GFP fluorescence, 18 h; TGF-beta stimulated, 500 pg/mL final. actives 1.2% (n = 410,000). Potency, µM (doses to about 46.1 µM), for inactives: at the top dose activity, negative = inhibition, actives largely listed as inhibitors; further: on the % scale 0 is the no-effect control and ±100 the full control effect; nearly all actives have a fitted effect of over 65% in size
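HEPG2 CAGA-GFP, 1000 cells/well; 2 h settle, 37 C; cpd via pin tool; TGF-b 500 pg/mL final; 18 h, 37 C; GFP imaging ex488/em500-530; %Activity normalised to -TGF-b and +DMSO controls; CRC fit, curve class.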
TDP1 cell CPT: growth inhibition of DT40 Tdp1-/-;hTDP1 cells with camptothecin (screen for TDP1 inhibitors); chicken DT40 Tdp1-/-;hTDP1 cells + 20 nM CPT, ATP luminescence, 48 h; actives 12% (n = 420,000); Potency, µM (titrated, usually from 46.2 µM), without a hit: at the highest dose activity change, negative = growth inhibition, hits mostly inhibitors; further: on the % scale 0 is the no-effect control and ±100 the full control effect; nearly all actives have a fitted effect of over 55% in size
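Chicken DT40 Tdp1-/- cells stably complemented with human TDP1 were seeded at 400 cells/well in medium containing 20 nM camptothecin, exposed to pin-transferred compounds, and grown at 37 °C for at least 48 hr. Viability was read as ATP luminescence.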
HepG2 tox-1: HepG2 cytotoxicity, counter-screen for TGF-b inhibitors; HepG2 CAGA-GFP viability, ATP luminescence, 18 h; Potency, µM (series often up to 46.1 µM), for the others: at the top dose activity change, negative = cytotoxicity, actives largely listed as cytotoxic; actives 0.76% (n = 410,000); AID 588856
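CellTiter-Glo luminescence gave cytotoxicity after 18 hours at 37 degrees C. The cells were HepG2 CAGA-GFP in 1% FBS DMEM, stimulated with 500 pg/mL TGF-beta after compound addition. %Activity was normalised to no-cell wells (complete cell-killing) and DMSO (no toxicity), and curves were fitted and classified.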
HT1080NT lethal: kills 2HG-producing HT-1080-NT fibrosarcoma cells; HT-1080-NT fibrosarcoma viability, CellTiter-Glo ATP luminescence, 48 h; actives 1.6% (n = 360,000); AID 686970; Potency, µM (series often up to 46.1 µM), for the others: at the highest dose activity, negative = less viability, most hits filed as cytotoxic;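 further: NT is the 2HG producing partner of a matched IDH1 knockdown line; 0% = DMSO-treated cells and -100% = media-only wells without cells; nearly all actives have a fitted effect of over 55% in size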
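Viability by CellTiter-Glo luminescence after 48 h compound exposure at 37C of HT-1080-NT cells (750/well, RPMI, 5% FBS). % activity scaled between DMSO wells and medium-only wells, then curve-fitted and categorized by curve class.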
TGFb confirm: TGF-b pathway inhibition, cherry-pick retest; Potency, µM (top dose mostly 46.1 µM), without a hit: at the top dose activity, negative = inhibition, usual class: inhibitors; shares compounds with TGFb inhibitor; HepG2 CAGA-GFP TGF-b reporter, GFP fluorescence, 18 h; cells stimulated with TGF-beta, 500 pg/mL; actives 63% (n = 1,600); further: on the % scale 0 is the no-effect control and ±100 the full control effect; nearly all actives have a fitted effect of over 65% in size
HepG2 tox-2: counter-screen for TGF-b inhibitors: cytotoxicity in HepG2 cells. AID 720535. Potency, µM (highest dose often 46.1 µM), inactives show at the top dose activity, negative = cytotoxicity, actives largely listed as inhibitors. shares compounds with TGFb inhibitor. actives 27% (n = 1,600). HepG2 CAGA-GFP viability, ATP luminescence, 18 h; cells stimulated with TGF-beta, 500 pg/mL; further: on the % scale 0 is the no-effect control and ±100 the full control effect; nearly all actives have a fitted effect of over 70% in size
CCL64 TGFb inh: orthogonal confirmation of TGF-b inhibitors in CCL64 cells | shares compounds with TGFb inhibitor | Potency, µM (doses to about 46.1 µM), for the others: at the top dose activity, negative = inhibition, usual class: inhibitors | AID 720536 | CCL64 CAGA-GFP reporter, TGF-b stimulated, GFP fluorescence, 18 h | actives 41% (n = 1,600); further: nearly all actives have a fitted effect of over 65% in size
COP TGFb inh: blocks TGF-b signaling in HepG2 COP reporter. shares compounds with TGFb inhibitor. HepG2 COP-GFP TGF-b reporter, GFP fluorescence, 18 h; cells stimulated by added recombinant TGF-beta. Potency, µM (highest dose often 46.1 µM), inactives show at the top dose activity, negative = inhibition, actives largely listed as inhibitors. actives 3% (n = 1,600). AID 720537; further: nearly all actives have a fitted effect of over 70% in size
The depositor's hits bear a star; ? = inconclusive; . = no result given. The list is not random: actives were taken first. Their share in the collection is about 17%. The call rests on the fitted dose curve; in most records, active means well fitted curve in the direction sought with a large enough effect; inconclusive means small, poorly fitted or top-dose-only effect, or another doubt; inactive means no such curve, though single readings can be large; an effect the other way counts as inactive or inconclusive. Potency means the concentration at half of the fitted maximal effect.

SMILES	DT40 TDP1 no CPT	HT1080 IDH1KD tx	TGFb inhibitor	TDP1 cell CPT	HepG2 tox-1	HT1080NT lethal	TGFb confirm	HepG2 tox-2	CCL64 TGFb inh	COP TGFb inh
Cc1cccc(NC(=O)c2ccc(S(=O)(=O)NCc3cccnc3)cc2)c1	?	-14%	?	1%	4%	-1%	.	.	.	.
O=C(NCCNC(=O)Oc1cccc2ccccc12)Oc1cccc2ccccc12	?	-1%	?	?	-5%	0%	.	.	.	.
CCc1cccc(C)c1NC(=O)CN(C)S(=O)(=O)c1cccc2nsnc12	-27%	.	?	?	-16%	.	.	.	.	.
Nc1ccccc1-c1n[nH]c(=S)s1	17%	2%	1%	3%	-3%	-4%	.	.	.	.
Cn1ccnc1SCC(=O)c1ccc(F)cc1	-7%	11%	1%	1%	-4%	4%	.	.	.	.
CCc1nn2cc(C(=O)c3cc(Cl)ccc3O)cnc2c1-c1ccc(F)cc1	?	?	?	?	6%	?	.	.	.	.
CN(CCc1ccccc1)C(=O)c1cccc(NC(=O)Cc2cccc([N+](=O)[O-])c2)c1	?	-7%	7.1µM*	?	-18%	-1%	?	-23%	-2%	16%
O=C(NCCN1CCN(c2cccc(Cl)c2)CC1)C1COc2ccccc2C1 (stereo unspecified)	?	.	.	?	-47%	.	.	.	.	.
Cc1sc2ncnc(SCC(=O)N3c4ccccc4Sc4ccc(Cl)cc43)c2c1C	?	15%	-7%	-10%	0%	14%	.	.	.	.
CC(=O)c1cccc(NC(=O)CCn2nc(C)c(S(=O)(=O)N(C)C)c2C)c1	-25%	.	9%	?	-10%	.	.	.	.	.
O=C1N(c2ccccc2)C[C@@H]2C[C@@H](c3cc4ccccc4o3)N3CCC[C@@]123	23µM*	0.58µM*	0.13µM*	-5%	2%	?	0.058µM*	?	0.58µM*	18%
Oc1cccc(Nc2nc(-c3ccccc3Cl)nc3ccccc23)c1	13µM*	?	-20%	16µM*	-8%	?	?	-15%	?	32%
CCN(C(=O)Cn1nc2c3cc(F)ccc3n(Cc3cccc(C)c3)cc-2c1=O)c1cccc(C)c1	-1%	.	9%	-5%	0%	.	.	.	.	.
O=[N+]([O-])c1ccc(S(=O)(=O)c2ccccc2)nc1	0.92µM*	5.8µM*	2.5µM*	0.52µM*	14µM*	5.8µM*	4.1µM*	5.8µM*	3.3µM*	8.2µM*
O=C1C(Cl)=C(Nc2ccccc2)C(=O)c2ccccc21	2.9µM*	2%	4.5µM*	2.1µM*	6.3µM*	2%	3.3µM*	6.5µM*	?	1%
COc1ccc(/C=C2/CCC(CN3CCOCC3)C2=O)cc1 (stereo unspecified)	1.2µM*	6.5µM*	5µM*	1.2µM*	11µM*	?	4.6µM*	3.7µM*	4.6µM*	16µM*
COc1ccc(CNC(=O)c2cccc(-c3ccc(C)c4ccccc34)n2)cc1	18µM*	?	20µM*	?	0%	?	?	?	?	14%
COc1ccc(S(=O)(=O)Nc2ccc3c(c2)C(=O)N([C@H](C)CO)C[C@H](C)[C@@H](CN(C)C(=O)Nc2ccccc2)O3)cc1	-6%	14%	7%	-1%	2%	14%	.	.	.	.
Clc1ccc2nc(-c3ccco3)c(Cc3ccccc3)n2c1	?	?	11µM*	16µM*	-19%	?	15µM*	?	?	19%
CCN(C[C@H]1N[C@@](Cc2ccccc2)(C(=O)OC)[C@H]2C(=O)N(Cc3ccccc3)C(=O)[C@@H]12)C(=O)Nc1ccc(C)cc1	16µM*	?	?	?	-13%	?	15µM*	-14%	?	13%
COc1ccc(S(=O)(=O)/N=C2\C=C(Nc3ccc(O)cc3)C(=O)c3ccccc32)cc1	1.5µM*	2.1µM*	0.79µM*	0.82µM*	0.89µM*	1.8µM*	0.58µM*	4.1µM*	1.3µM*	?
Cc1ccc(NC2CCCN(C(=O)CN3C(=O)c4ccccc4C3=O)C2)cc1C (stereo unspecified)	-3%	7%	2%	-22%	-1%	3%	.	.	.	.
Cc1ccccc1-c1cnc(C(O)c2c(C)ccc3ccccc23)[nH]1 (stereo unspecified)	?	-27%	15%	?	-13%	-27%	.	.	.	.
CCc1nc2ccccc2c(C(=O)OCC(=O)Nc2cccc(S(=O)(=O)NC3=NCCCCC3)c2)c1C	4.6µM*	?	11µM*	16µM*	-22%	?	7.3µM*	?	?	21%
